Source: PubChem
EBV gp42 inh = Epstein-Barr virus gp42 inhibitors, primary screen, biochemical, uHTS, fluorescence polarization | Fluorescence polarization binding assay, mP read-out | 0.42% of 220,000 active | inhibition, % (tested at 21.74 µM) | Glycoprotein 42 (Epstein-Barr virus (strain AG876)), Q1HVG2; in the data active = inhibition above about 50%
Target sequence (Q1HVG2 whole entry, looked up): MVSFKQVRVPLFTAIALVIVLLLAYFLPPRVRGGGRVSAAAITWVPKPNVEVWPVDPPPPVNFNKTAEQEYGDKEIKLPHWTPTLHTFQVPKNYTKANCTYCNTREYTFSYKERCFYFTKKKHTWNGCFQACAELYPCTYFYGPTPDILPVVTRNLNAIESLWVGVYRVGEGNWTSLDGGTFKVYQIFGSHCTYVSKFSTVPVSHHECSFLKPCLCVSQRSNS
GLD-1 TGE inh = GLD-1/TGE RNA complex disruptors, primary screen, biochemical, fluorescence polarization | purified GLD-1 + fluorescein TGE RNA | inhibition, % at 5.96 µM | 0.44% of 320,000 active | AID 2280, 2010;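 active = percent inhibition above a per-plate cutoff, the plate mean of test compounds plus 3 SD, cut at about 30% in these data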;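 also: 0% = DMSO wells with GLD-1 and probe and 100% = wells lacking GLD-1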
MCL1 BIM primary = inhibitors of MCL1 binding to BIM-BH3, primary screen, biochemical, fluorescence polarization | Induced myeloid leukemia cell differentiation protein Mcl-1 (Homo sapiens), Q07820 | GST-MCL1 / FITC-Bim-BH3 fluorescence polarization | inhibition, % at 10.9 µM | 0.68% of 320,000 active | AID 2057, 2009;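 active = inhibition above the mean inhibition of all tested compounds plus 3 SD, set per campaign, cut at about 40% in these data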;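 also: 0% = DMSO wells and 100% = unlabeled Bim-BH3 peptide control; higher means more loss of mP so more displacement of Bim peptide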
Target sequence (Q07820 whole entry, looked up): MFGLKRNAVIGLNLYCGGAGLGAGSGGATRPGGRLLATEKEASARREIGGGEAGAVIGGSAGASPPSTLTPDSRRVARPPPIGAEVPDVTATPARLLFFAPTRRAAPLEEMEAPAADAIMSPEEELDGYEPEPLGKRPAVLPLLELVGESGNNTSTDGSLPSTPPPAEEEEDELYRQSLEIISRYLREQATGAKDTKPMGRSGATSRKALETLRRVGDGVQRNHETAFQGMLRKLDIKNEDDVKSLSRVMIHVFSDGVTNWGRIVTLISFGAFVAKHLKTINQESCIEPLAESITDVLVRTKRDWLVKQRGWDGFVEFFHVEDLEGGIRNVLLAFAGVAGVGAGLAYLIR
MEX-5 binding = MEX-5 zinc finger RNA-binding disruptors – biochemical, C. elegans, fluorescence polarization, MLPCN library, primary screen | Zinc finger protein mex-5 (Caenorhabditis elegans), Q9XUB2 | MEX-5/FITC-TCR2 RNA binding; active compounds read low | activity score (negative = inhibition of binding), % at 10 µM | 0.38% of 300,000 active | AID 1832, 2009;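 active = inhibition past about -25% in most replicates, and total fluorescence under double the plate's negative control median, limit read from the data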;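 also: 0% = DMSO and -100% = 5 µM competing unlabeled TCR2 RNA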
BCLXL inh = inhibitors of human Bcl-xL, primary screen, biochemical, fluorescence polarization, HTS; Bcl-2-like protein 1 (Homo sapiens), Q07817; inhibition, % at 10.9 µM; 0.7% of 320,000 active; AID 2129, 2009; GST-Bcl-xL / FITC-Bim BH3 peptide fluorescence polarization;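 active = inhibition above the mean of all tested compounds plus 3 SD, cutoff set per campaign, cut at about 30% in these data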;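 also: 0% = DMSO wells and 100% = unlabeled Bim-BH3 peptide competitor; inhibitors lower millipolarization by displacing the labeled peptide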
eLon inh = inhibitors of E. coli Lon protease, primary screen, biochemical, fluorescence polarization. purified E. coli Lon protease. 0.42% of 360,000 active. inhibition, % at 7.94 µM. AID 602123, 2011. P0A9M0; in the data active = inhibition above about 13%, passing the limit was not always enough;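 also: 0% = enzyme with probe and DMSO and 100% = no enzyme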
BCLXL inh confirm = Bcl-xL inhibitors blocking Bim BH3 binding, confirmation, counter-screen for MCL1 inhibitor project, biochemical, fluorescence polarization. 54% of 1,700 active. GST-Bcl-xL / FITC-Bim BH3 peptide FP binding. shares compounds with MCL1 BIM primary. inhibition, % at 10.9 µM;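 active = inhibition above a cutoff equal to the mean inhibition of all tested compounds plus 3 SD, cut at about 30% in these data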;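 also: 0% = DMSO wells and 100% = unlabeled Bim BH3 control peptide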
MCL1 BIM confirm = inhibitors of MCL1 binding to BIM-BH3, confirmation, biochemical, fluorescence polarization, triplicate; GST-MCL1 / FITC-Bim-BH3 fluorescence polarization; 61% of 1,700 active; AID 2168, 2009; inhibition, % at 10.9 µM; shares compounds with MCL1 BIM primary;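 active = inhibition above the average of all tested compounds plus 3 SD, cut at about 40% in these data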;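 also: 0% = DMSO wells and 100% = unlabeled Bim-BH3 control peptide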
* = called active by the depositor. In the library only some 1.5% were active in any assay of this set; here they are far more common.

Results for COc1ccc(C(=O)COC(=O)c2cc(C)no2)c(OC)c1 ?
GLD-1 TGE inh: 2; MCL1 BIM primary: 2; BCLXL inh: -6; eLon inh: -3

How did COc1ccc(/C=C2\SC(=O)NC2=S)cc1OC do in these assays?
EBV gp42 inh: 15; GLD-1 TGE inh: 100*; MCL1 BIM primary: 122*; MEX-5 binding: -36*; BCLXL inh: 102*; eLon inh: 24; BCLXL inh confirm: 38*; MCL1 BIM confirm: 36

How did COc1cccc(/C=C/C(=O)OCC(=O)N2CCCC2)c1OC do in these assays?
GLD-1 TGE inh: 6; eLon inh: 1

Results for CCc1c(C)sc(NC(=O)OC)c1C(N)=O ?
EBV gp42 inh: -13; GLD-1 TGE inh: 4; MCL1 BIM primary: 3; MEX-5 binding: -3; BCLXL inh: -2; eLon inh: -15

How did Cc1ccc(NC(=O)C2CCN(S(=O)(=O)c3cccnc3)CC2)cc1C do in these assays?
GLD-1 TGE inh: 2; MCL1 BIM primary: 1; MEX-5 binding: 2; BCLXL inh: 5; eLon inh: -8

Results for N#Cc1ccc(CN2CCN(C(=O)CCNS(=O)(=O)c3ccc(F)c(Cl)c3)CC2)cc1 ?
GLD-1 TGE inh: 2; MCL1 BIM primary: 6; BCLXL inh: 4; eLon inh: 5

How did CC1C2C(C)N(C)C(=O)N(C)C2N(C)C(=O)N1C (configuration not stated) do in these assays?
EBV gp42 inh: 65*; GLD-1 TGE inh: 41*; MCL1 BIM primary: 85*; MEX-5 binding: -40*; BCLXL inh: 81*; eLon inh: 7; BCLXL inh confirm: 74*; MCL1 BIM confirm: 90*

What do the screens show for `O=C(CN1c2ccccc2Sc2ccccc21)NNC(=S)Nc1ccc(Cl)cc1`?
EBV gp42 inh: -13; GLD-1 TGE inh: 4; MCL1 BIM primary: 6; MEX-5 binding: -1; BCLXL inh: 10; eLon inh: 3

What do the screens show for `CCOC(=O)C1=C(N)n2c(s/c(=C/c3ccco3)c2=O)=C(C(=O)OC)C1c1ccco1` (configuration not stated)?
EBV gp42 inh: -16; GLD-1 TGE inh: 4; MCL1 BIM primary: 2; MEX-5 binding: -2; BCLXL inh: 7; eLon inh: -8

Results for CN(C)CCn1nnnc1SCC1=C(C(=O)O)N2C(=O)[C@@H](NC(=O)Cc3csc(N)n3)[C@H]2SC1 ?
GLD-1 TGE inh: 19; MCL1 BIM primary: 51*; BCLXL inh: 37*; eLon inh: -3; BCLXL inh confirm: 28; MCL1 BIM confirm: 36

Results for Cc1cc(C=O)c2c(c1)C=CC1(Oc3ccccc3C(=O)N1C)O2 (configuration not stated) ?
EBV gp42 inh: 7; GLD-1 TGE inh: 109*; MCL1 BIM primary: 53*; MEX-5 binding: -2; BCLXL inh: 58*; BCLXL inh confirm: 11; MCL1 BIM confirm: 15

Results for O=C(NNC(=O)c1ccccc1F)c1cccc(-n2cccc2)c1 ?
GLD-1 TGE inh: -1; MCL1 BIM primary: 65*; MEX-5 binding: -3; BCLXL inh: 7; eLon inh: -13; BCLXL inh confirm: 23; MCL1 BIM confirm: 92*

What do the screens show for `Cc1ccc(OCCNC(=O)c2ccc3ccccc3n2)cc1`?
GLD-1 TGE inh: 12; MCL1 BIM primary: 5; MEX-5 binding: 0; BCLXL inh: 7; eLon inh: 0

Results for CCCCc1ccc(NC(=O)Cn2c(=O)c(N3CCCCC3)c(N)n(C)c2=O)cc1 ?
GLD-1 TGE inh: -2; eLon inh: -3

Results for O=[N+]([O-])c1ccc(/C=N/n2cnc3ccccc32)s1 ?
EBV gp42 inh: 14; GLD-1 TGE inh: 7; MCL1 BIM primary: 72*; MEX-5 binding: -41*; BCLXL inh: 52*; eLon inh: -4; BCLXL inh confirm: 71*; MCL1 BIM confirm: 76*

How did CN(c1ncc(C(F)(F)F)cc1Cl)N1C(=O)c2cccc(N)c2C1=O do in these assays?
EBV gp42 inh: 57*; GLD-1 TGE inh: 84*; MCL1 BIM primary: 62*; MEX-5 binding: -1; BCLXL inh: 59*; eLon inh: 3; BCLXL inh confirm: 47*; MCL1 BIM confirm: 66*

Results for CC(=O)c1c2c3c(cccc3n(C)c1=O)C(=O)c1ccccc1-2 ?
GLD-1 TGE inh: 67*; MCL1 BIM primary: 96*; MEX-5 binding: -12; BCLXL inh: 85*; BCLXL inh confirm: 129*; MCL1 BIM confirm: 152*

Results for COc1cc2cc(C)c(SCC(=O)N3CCOCC3)nc2cc1OC ?
EBV gp42 inh: 1; GLD-1 TGE inh: 33*; MCL1 BIM primary: 56*; MEX-5 binding: 2; BCLXL inh: 53*; eLon inh: -4; BCLXL inh confirm: 10; MCL1 BIM confirm: 16

Results for CCCN1C(=O)/C(=C\C=C2/Sc3ccccc3N2CC)SC1=S ?
EBV gp42 inh: -9; MEX-5 binding: 1

What do the screens show for `CC(=O)C(Sc1nc(NC(C)(C)C)nc(N(C)C)n1)C(C)=O`?
EBV gp42 inh: -7; GLD-1 TGE inh: 2; MCL1 BIM primary: 193*; MEX-5 binding: 0; BCLXL inh: 7; eLon inh: -8; BCLXL inh confirm: 7; MCL1 BIM confirm: -1

What do the screens show for `COc1ccccc1NC(=O)COC(=O)CCC(=O)c1cccs1`?
eLon inh: 6

How did COc1cc(C(O)CO)ccc1OS(=O)(=O)O (configuration not stated) do in these assays?
GLD-1 TGE inh: 4; MCL1 BIM primary: 8; BCLXL inh: 4; eLon inh: -1

Results for O=C(O)c1ccccc1/C=N/NC(=O)c1cc(-c2ccco2)nc2ccccc12 ?
EBV gp42 inh: 59*; GLD-1 TGE inh: 3; MCL1 BIM primary: 64*; MEX-5 binding: -16; BCLXL inh: 25; eLon inh: -11; BCLXL inh confirm: 42*; MCL1 BIM confirm: 91*
